Screening data as filed in PubChem.
CCHF vOTU inh: CCHFV vOTU protease inhibitors, primary screen, biochemical, Pep-AMC substrate, fluorescence; inhibition, % at 11.5 µM; Crimean-Congo hemorrhagic fever virus L polyprotein viral ovarian tumor (vOTU) protease …; 0.55% of 370,000 active; AID 651958, 2012; in the data active means inhibition above about 30%; further: 0% = vehicle wells with enzyme and 100% = no enzyme wells
3CLpro inhibitor: SARS-CoV 3CLpro protease inhibitors, primary screen, biochemical, quenched FRET. Replicase polyprotein 1ab (Severe acute respiratory syndrome coronavirus), P0C6X7. recombinant SARS-CoV 3CLpro, quenched FRET peptide cleavage. inhibition, % at 6 µM. 0.14% of 290,000 active. AID 1706, 2009; in the data active means inhibition above about 12%
SSB-PriA inh: inhibitors of Klebsiella pneumoniae PriA binding to SSB C-terminal tail, primary screen, biochemical, AlphaScreen; PriA–SSB C-terminal tail interaction (Klebsiella pneumoniae); AlphaScreen SSBct-PriA binding, biotinylated peptide; inhibition, % at 33 µM; 0.6% of 430,000 active; AID 1272365, 2023; in the data active means inhibition mostly above about 37%, no sharp cut-off; inactive means mostly below about 20%;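 further: plate controls were negative control peptide for no effect and reference peptide for full effect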
Mtb hypoxia inh: PubChem AID 1159583. M. tuberculosis hypoxia-regulated fluorescent reporter, fluorescence. fluorescence inhibition, % (concentration not given with the values). 0.1% of 300,000 active; in the data active means fluorescence inhibition mostly above about 23%, no sharp cut-off; inactive means mostly below about 17%
VHR inh abs: VHR1 phosphatase inhibitors, primary screen, biochemical, absorbance, uHTS; recombinant VHR phosphatase, pNPP absorbance; inhibition, % at 13.3 µM; 0.52% of 290,000 active; AID 1654, 2009; in the data active means inhibition above about 50%
Target sequence (P51452 whole entry, looked up): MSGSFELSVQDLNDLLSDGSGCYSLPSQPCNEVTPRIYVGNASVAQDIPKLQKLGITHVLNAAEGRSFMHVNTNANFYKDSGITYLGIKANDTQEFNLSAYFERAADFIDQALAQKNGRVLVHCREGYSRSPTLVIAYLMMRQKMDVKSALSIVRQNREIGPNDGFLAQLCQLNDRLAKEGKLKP
An asterisk follows results filed as active; nt = no result shown; ! = not confirmed by another sample. Shown are actives, neighbours in structure and some others; about 1.3% of the full set was active somewhere.

SMILES	CCHF vOTU inh	3CLpro inhibitor	SSB-PriA inh	Mtb hypoxia inh	VHR inh abs
Oc1c(CN2CCOCC2)cc(CN2CCOCC2)cc1CN1CCOCC1	-4	nt	-6	4	nt
Cc1ccc(NS(=O)(=O)c2ccc(N3CCN(c4ccc(O)cc4)CC3)c([N+](=O)[O-])c2)c(C)c1	19	0	63*	-4	-4
CC1([N+](=O)[O-])COP(=O)(Nc2cccc(F)c2)OC1 (stereo not given)	10	nt	-3	nt	nt
CCC(=C(c1ccc(OC)cc1)c1ccc(OC)cc1)c1cn(CC(O)CN2CCN(C)CC2)c2ccccc12 (stereo not given)	11	7	55*	-6	10
COc1ccccc1NC(=O)NCCc1ccc2c(c1)CCCN2C	nt	nt	56*	nt	nt
COc1ccc(OC)c(S(=O)(=O)N2CC[C@H](S(=O)(=O)c3ccc(Cl)cc3)C2)c1	nt	nt	-3	nt	nt
COc1ccc(NC(=O)Cc2c(C)nc(SCc3ccccc3F)[nH]c2=O)c(OC)c1	nt	nt	-6	nt	nt
Cc1ccc(C(=O)NNC(=O)CSc2nnc3c(n2)[nH]c2ccc(F)cc23)cc1	-8	2	-8	5	57*
CN(CC(=O)O)C(=O)c1ccc(S(=O)(=O)N2CCOCC2)cc1	nt	nt	-4	nt	nt
COc1ccccc1-n1c(C)cc(SC)c(C(C)=O)c1=S	16	1	-12	nt	52*
O=C(c1ccc2ncsc2c1)N1CCCCC1	-6	-5	-9	2	42
COc1ccc(Cl)cc1S(=O)(=O)NC[C@@](O)(c1cccs1)C1CC1	nt	nt	-6	nt	nt
Cc1ccc(-c2csc(NC(=O)COc3ccccc3)n2)cc1C	nt	nt	-2	nt	nt
COc1ccc(Cl)cc1C(=O)Nc1cc(OCc2ccc3c(c2)OCO3)ncn1	nt	nt	-2	nt	nt
S=C(NCc1ccccn1)NN=Cc1ccccn1	1	nt	61*	nt	nt
C=CCn1c(SCC(=O)Nc2ccc3c(c2)OCCO3)nc2scc(-c3ccc(C)o3)c2c1=O	nt	nt	-11	nt	nt
O=C1O[C@@H](c2ccc(O)cc2)Cc2cccc(O)c21	0	nt	1	12	nt
COc1ccc(CN2CCOc3ccc([N+](=O)[O-])cc3C2=O)c(OC)c1	nt	nt	26	nt	nt
O=C(NCCCn1ccnc1)c1noc2c1CCCC2	-9	4	2	6	7
O=C(Nc1nc(-c2ccccn2)cs1)C1CCCCN1S(=O)(=O)c1cccs1 (stereo not given)	nt	nt	104*	nt	nt
O=C(NCCn1nc(-c2cccs2)ccc1=O)c1cc2ccccc2oc1=O	nt	nt	-7	nt	nt
CC1CCC2C(=O)N(c3ccc(NC4CCN(Cc5ccccc5)CC4)c([N+](=O)[O-])c3)C(=O)C2C1 (stereo not given)	8	4	43*	3	23
Cc1ccc2nc(NC(=O)c3ccc(Cl)cc3Cl)sc2c1	nt	nt	-5	nt	nt
CCc1ccc(NC(=O)CSc2nncn2-c2cccnc2)cc1	4	3	-9	0	56*
CCc1ccc(CCC(=O)Nc2ncc(Cc3ccccc3Cl)s2)o1	4	0	0	0	60*
SMILES	CCHF vOTU inh	3CLpro inhibitor	SSB-PriA inh	Mtb hypoxia inh	VHR inh abs
CN(c1ccccc1)S(=O)(=O)c1ccc(C(=O)Nc2nc(-c3ccc(Br)s3)cs2)cc1	nt	nt	-13	nt	nt
O=C(NN=Cc1c(O)ccc2ccccc12)c1ccc[n+](CCO)c1	nt	nt	41*	nt	nt
CC(=O)c1ccc(N2CCN(C(=O)N[C@H]3CC(=O)N(c4ccc(Cl)cc4)C3)CC2)cc1	nt	nt	-26	nt	nt
CCCN(CCC)S(=O)(=O)c1cccc(C(=O)Nc2ccc3c(c2)OCO3)c1	12	9	-7	0	52*
O=C(O)c1ccc(C2CCCCC2)cn1	1	-4	116*	3	-10
O=[N+]([O-])c1ccc(/C=N/Nc2ccccn2)cc1	-3	0	nt	nt	58*
COC(=O)c1ccc(NC(=O)C(=O)NC[C@H](C)O)cc1	nt	nt	-3	nt	nt
Clc1ccc(OCc2nc3ccccc3[nH]2)cc1	4	0	-9	3	12
COc1ccc(-c2nn(-c3ccccc3)cc2C(=O)N(C)C)cc1	-7	-2	-2	5	53*
COc1ccccc1N1CCN(C(=O)Cn2ncn3nc(-c4ccccc4)cc3c2=O)CC1	nt	nt	-5	nt	nt
COc1ccccc1/C=C/CN1CCCC(CO)(CCc2ccccc2)C1 (stereo not given)	3	2	-1	-1	18
Cc1cc([N+](=O)[O-])nn1CCCC(=O)Nc1cc(Oc2ccccc2)cc([N+](=O)[O-])c1	8	-2	10	6	-30
OCC1(CCc2ccccc2)CCCN(C/C=C/c2ccccc2)C1 (stereo not given)	-7	-9	-4	15	57*
O=C(NCCCn1ccnc1)C(=O)NCC1OCCN1S(=O)(=O)c1ccc2c(c1)OCCO2 (stereo not given)	-2	1	23*!	10	21
Cn1cnc(S(=O)(=O)NCCn2ccc(C(F)(F)F)n2)c1	nt	nt	-28	nt	nt
Cc1cccc(N2CCN(C(=O)c3ccc(Cl)c(S(=O)(=O)N4CCc5ccccc5C4)c3)CC2)c1C	-8	-3	0	nt	59*
CN1CCCc2cc(CCNC(=O)Cc3cccs3)ccc21	nt	nt	42	nt	nt
COc1ccc(CC(=O)Nc2cc(C)nn2-c2nc3c(cnn3-c3cccc(C)c3C)c(=O)[nH]2)cc1	nt	nt	60*	nt	nt
Nn1c(SCc2ccccc2)nnc1-c1ccccn1	3	3	45*	17	31
Cc1nnc(NC(=O)CSc2nnc3c(n2)[nH]c2ccc(Br)cc23)s1	2	1	-25	14	60*
COC(=O)c1c(NC(=O)CN2C(=O)NC3(CCCCC3C)C2=O)sc2c1CCC2 (stereo not given)	7	nt	4	29*	nt
Cc1ccc(Nc2c(-c3ccc(N4CCOCC4)cc3)nc3ncccn23)cc1	9	-4	97*	-3	-7
CCN(CC)S(=O)(=O)c1cccc(C(=O)Nc2ccc3c(c2)OCO3)c1	-4	1	1	3	4
c1cc2c(cc1CNc1nc(N3CCOCC3)nc(N3CCOCC3)n1)OCO2	nt	nt	0	nt	nt
NCCc1nc(-c2ccccn2)n[nH]1	nt	nt	93*	nt	nt
SMILES	CCHF vOTU inh	3CLpro inhibitor	SSB-PriA inh	Mtb hypoxia inh	VHR inh abs
Cc1cc(NC(=O)c2ccccc2Br)n(-c2nc3c(c(=O)[nH]2)CCC3)n1	nt	nt	-8	nt	nt
Cc1ccc(C)c(Nc2nc(-c3ccccn3)cs2)c1	nt	nt	69*	nt	nt
NS(=O)(=O)c1ccc(NC(=O)CN2CC(=O)Oc3ccccc32)cc1	nt	nt	94*	nt	nt
Cc1csc(NC(=O)C2CCN(c3ccc(-n4cccn4)nn3)CC2)n1	nt	nt	-2	nt	nt
CN(CC(=O)Nc1ccccc1Cl)C(=O)COC(=O)c1cccs1	-14	nt	0	-10	nt
CC(C)(C)c1ccc(NS(=O)(=O)c2ccc(Cl)c(C(F)(F)F)c2)cc1	nt	nt	-7	nt	nt
Cc1cc(N=Nc2ccc(Cl)cc2)cc(CN2CCCC2)c1O	10	1	72*	1	-19
Cc1ccc(S(=O)(=O)c2c(NS(=O)(=O)c3ccccc3)n(CCc3ccccc3)c3nc4ccccc4nc23)cc1	nt	nt	67*	nt	nt
CN(C(=O)CSC1=NCCS1)c1ccccc1	-10	2	-9	16	52*
COC(=O)c1ccc2nc(N)sc2c1	nt	nt	53*	nt	nt
Cc1cc(C)cc(OCC(=O)NCC2CCCO2)c1 (stereo not given)	7	5	-5	1	42
CC(C)Oc1ccc(C=NNC(=O)c2nnn(-c3nonc3N)c2CN(C)c2ccccc2)cc1	nt	nt	-5	nt	nt
O=C(c1ccno1)N1CCCCC(c2ccc(Cl)cc2)C1 (stereo not given)	nt	nt	-6	nt	nt
